{"source": "PubChem BioAssay", "note": "Values without a mark were called inactive. How the calls were made is not given here.", "data": [{"molecular_target": "Pantothenate synthetase (Mycobacterium tuberculosis (strain ATCC 25618 / H37Rv)) (UniProt P9WIL5)", "sequence (P9WIL5 whole entry, looked up)": "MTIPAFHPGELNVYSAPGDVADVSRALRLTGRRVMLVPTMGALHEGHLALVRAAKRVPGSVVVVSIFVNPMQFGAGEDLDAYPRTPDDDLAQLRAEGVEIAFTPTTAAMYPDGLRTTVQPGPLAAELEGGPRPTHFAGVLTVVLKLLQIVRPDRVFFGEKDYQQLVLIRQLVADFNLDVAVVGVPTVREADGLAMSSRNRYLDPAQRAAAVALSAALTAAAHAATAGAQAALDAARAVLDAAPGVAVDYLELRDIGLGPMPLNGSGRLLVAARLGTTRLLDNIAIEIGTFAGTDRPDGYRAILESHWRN", "test": "Coupled enzyme confirmation of inhibitors against recombinant Mtb PanC (AID 375);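 further: 0% = full reaction with vehicle and 100% = no enzyme background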", "conditions": "coupled enzyme assay; at 10 µM, active compounds read high", "units": {"inhibition": "%"}, "values": [{"molecule": "CCOc1ccc2ccccc2c1C(=O)N1CCN(c2ccccc2)CC1", "inhibition": 9}, {"molecule": "O=C(NCCSc1c[nH]c2ccccc12)c1ccc(Br)o1", "inhibition": 1}, {"molecule": "COc1cccc(/C=N/n2c(C)nc3ccccc32)c1OC", "inhibition": 0}, {"molecule": "CC(C)c1nnc(NC(=O)c2ccc(N3C(=O)CCC3=O)cc2)s1", "inhibition": 0}, {"molecule": "COc1cccc(N(C(C)=O)c2nc(C)cc(C)c2C#N)c1", "inhibition": 0}, {"molecule": "O=C1c2ccccc2C(=O)N1OCc1ccccc1", "inhibition": 0}, {"molecule": "COc1ccc(/C=N/n2cc(-c3ccc(OC)cc3)nc2N)cc1", "inhibition": 0}, {"molecule": "CC(C)Cn1c(=O)c(C(=O)Nc2ccccc2S(N)(=O)=O)c(O)c2ccccc21", "inhibition": 0}, {"molecule": "CCCCn1c(SCC(=O)OCC)nc2c1c(=O)[nH]c(=O)n2C", "inhibition": 2}, {"molecule": "COc1ccc2c(c1OC)C(=O)OC2C1c2c(cc3c(c2OC)OCO3)CCN1C", "note": "(stereo not drawn)", "inhibition": 0}, {"molecule": "CC1CCCC(NC(=O)CN2CCN(Cc3ccc(Cl)cc3)C2=O)C1C", "note": "(stereo not drawn)", "inhibition": 7}, {"molecule": "Cc1nnc(NC(=O)C2CCCO2)s1", "note": "(stereo not drawn)", "inhibition": 3}, {"molecule": "CCOC(=O)c1oc2ccccc2c1CSc1nnnn1-c1ccc(OC)cc1", "inhibition": 1}, {"molecule": "Cc1cc2cc(CNC(=O)c3ccc4c(c3)OCO4)ccc2[nH]1", "inhibition": 0}, {"molecule": "CCOC(=O)Cc1nn2c(=O)cc(C)nc2s1", "inhibition": 0}, {"molecule": "O=C(Nc1ccc(Cc2ccc(NC(=O)N3CCOCC3)cc2)cc1)N1CCOCC1", "inhibition": 2}, {"molecule": "Cn1c(=O)[nH]c(=O)c2c1nc(Br)n2Cc1ccccc1F", "inhibition": 0}, {"molecule": "Cc1ccc(CC23CN4CCN(CC(C4)C2O)C3)c(C)c1", "note": "(stereo not drawn)", "inhibition": 1}]}]}
